The supplement of paper PMC10849652
Targets with a hit are over-represented here; the source holds about 7,900 in all. About 0.6% of all pairs of compound and target were hits.

Each target was assayed with O=C(CCCCCCNC(=O)c1cnc(N(c2ccccc2)c2ccccc2Cl)nc1)NO [citarinostat] (assay: log2 fold change, soluble protein after heating vs DMSO (PISA); higher = thermal stabilisation; K562 cells, 10 uM, 30 min; active = over 0.2 and 3.5 SD of the protein, either way, in both replicates (recomputed)).
Method in brief: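 Thermal stability values are relative to control samples and come from duplicates. They are expressed as log2 fold changes. For measurement, K562 cells (2×10^6 cells/mL) received 10 μM compound for 30 min, and aliquots were heated for 3 min over 48°C-58°C, pooled, and extracted at 4°C in PBS with 0.5% NP-40. Soluble protein, the supernatant after 21,000xg for 90 min, was quantified by TMTpro 16plex LC-MS/MS with equalised channel sums.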

UniProt Q8WUM4, sequence (Q8WUM4 whole entry, looked up): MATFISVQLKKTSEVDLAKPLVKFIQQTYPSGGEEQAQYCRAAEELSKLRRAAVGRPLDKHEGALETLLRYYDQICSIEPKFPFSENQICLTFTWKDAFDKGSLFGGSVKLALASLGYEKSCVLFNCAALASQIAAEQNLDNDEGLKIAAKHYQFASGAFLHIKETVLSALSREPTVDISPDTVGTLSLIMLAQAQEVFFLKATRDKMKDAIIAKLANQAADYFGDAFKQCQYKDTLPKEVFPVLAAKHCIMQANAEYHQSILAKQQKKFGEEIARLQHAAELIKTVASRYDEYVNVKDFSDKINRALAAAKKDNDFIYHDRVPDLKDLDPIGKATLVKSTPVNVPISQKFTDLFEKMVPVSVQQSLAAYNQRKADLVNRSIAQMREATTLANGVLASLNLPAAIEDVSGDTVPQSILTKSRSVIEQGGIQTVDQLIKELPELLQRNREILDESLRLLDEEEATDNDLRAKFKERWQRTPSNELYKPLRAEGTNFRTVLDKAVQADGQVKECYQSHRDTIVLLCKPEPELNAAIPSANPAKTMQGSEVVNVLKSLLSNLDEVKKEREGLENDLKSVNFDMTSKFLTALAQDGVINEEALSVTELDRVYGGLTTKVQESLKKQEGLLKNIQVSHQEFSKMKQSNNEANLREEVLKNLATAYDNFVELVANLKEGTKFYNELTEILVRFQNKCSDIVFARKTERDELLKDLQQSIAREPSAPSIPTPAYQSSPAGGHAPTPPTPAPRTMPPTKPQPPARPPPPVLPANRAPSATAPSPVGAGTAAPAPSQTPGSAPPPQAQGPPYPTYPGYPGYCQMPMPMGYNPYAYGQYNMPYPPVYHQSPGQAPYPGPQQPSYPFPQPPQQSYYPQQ
UniProt P10644, sequence (P10644 whole entry, looked up): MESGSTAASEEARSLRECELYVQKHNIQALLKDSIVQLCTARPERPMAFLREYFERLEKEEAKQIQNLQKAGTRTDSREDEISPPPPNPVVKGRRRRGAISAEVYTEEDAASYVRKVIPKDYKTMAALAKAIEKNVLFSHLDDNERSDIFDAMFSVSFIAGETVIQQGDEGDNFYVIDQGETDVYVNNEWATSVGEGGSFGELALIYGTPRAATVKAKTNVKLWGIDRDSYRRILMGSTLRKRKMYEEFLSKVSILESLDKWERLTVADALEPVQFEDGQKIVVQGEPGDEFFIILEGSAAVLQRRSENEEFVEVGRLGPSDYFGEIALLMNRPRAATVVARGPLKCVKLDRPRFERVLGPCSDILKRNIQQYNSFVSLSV
UniProt Q9H0R6, sequence (Q9H0R6 whole entry, looked up): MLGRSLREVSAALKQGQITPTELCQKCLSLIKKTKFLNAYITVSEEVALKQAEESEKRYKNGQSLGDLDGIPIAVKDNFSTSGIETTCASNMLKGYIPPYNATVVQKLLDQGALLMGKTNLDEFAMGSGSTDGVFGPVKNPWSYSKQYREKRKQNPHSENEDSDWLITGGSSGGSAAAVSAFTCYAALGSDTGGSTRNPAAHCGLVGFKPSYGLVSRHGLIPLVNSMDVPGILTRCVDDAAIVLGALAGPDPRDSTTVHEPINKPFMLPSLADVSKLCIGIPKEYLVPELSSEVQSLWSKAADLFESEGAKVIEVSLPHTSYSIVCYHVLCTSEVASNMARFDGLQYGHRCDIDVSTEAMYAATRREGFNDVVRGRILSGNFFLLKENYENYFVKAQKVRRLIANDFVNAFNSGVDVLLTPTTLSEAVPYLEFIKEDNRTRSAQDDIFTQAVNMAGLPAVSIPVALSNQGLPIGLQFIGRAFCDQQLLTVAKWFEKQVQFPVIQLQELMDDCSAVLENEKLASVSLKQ
UniProt Q96A00, sequence (Q96A00 whole entry, looked up): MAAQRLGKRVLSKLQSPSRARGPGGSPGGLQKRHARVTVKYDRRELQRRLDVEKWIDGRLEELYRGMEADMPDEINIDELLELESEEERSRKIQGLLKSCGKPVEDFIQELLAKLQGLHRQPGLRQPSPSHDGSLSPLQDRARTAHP
UniProt Q93096, sequence (Q93096 whole entry, looked up): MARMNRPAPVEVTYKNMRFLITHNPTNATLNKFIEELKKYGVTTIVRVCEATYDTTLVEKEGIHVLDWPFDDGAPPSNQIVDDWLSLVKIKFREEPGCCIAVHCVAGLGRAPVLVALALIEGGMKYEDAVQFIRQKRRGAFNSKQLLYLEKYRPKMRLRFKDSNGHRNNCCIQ
UniProt O95394, sequence (O95394 whole entry, looked up): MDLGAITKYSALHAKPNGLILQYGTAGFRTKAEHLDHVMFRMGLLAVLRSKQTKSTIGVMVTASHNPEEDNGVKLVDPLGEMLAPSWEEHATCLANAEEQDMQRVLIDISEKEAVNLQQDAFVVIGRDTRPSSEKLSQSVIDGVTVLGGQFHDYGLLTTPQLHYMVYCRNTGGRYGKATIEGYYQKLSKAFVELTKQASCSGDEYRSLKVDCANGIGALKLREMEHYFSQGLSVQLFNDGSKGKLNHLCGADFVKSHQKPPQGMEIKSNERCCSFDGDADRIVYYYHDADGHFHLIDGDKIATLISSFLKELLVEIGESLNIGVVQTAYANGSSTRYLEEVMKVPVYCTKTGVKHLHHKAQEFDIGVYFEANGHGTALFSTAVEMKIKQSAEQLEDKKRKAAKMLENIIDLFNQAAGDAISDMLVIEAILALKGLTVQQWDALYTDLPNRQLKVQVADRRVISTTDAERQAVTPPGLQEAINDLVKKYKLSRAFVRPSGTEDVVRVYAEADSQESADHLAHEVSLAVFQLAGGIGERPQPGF
UniProt Q8NEB9, sequence (Q8NEB9 whole entry, looked up): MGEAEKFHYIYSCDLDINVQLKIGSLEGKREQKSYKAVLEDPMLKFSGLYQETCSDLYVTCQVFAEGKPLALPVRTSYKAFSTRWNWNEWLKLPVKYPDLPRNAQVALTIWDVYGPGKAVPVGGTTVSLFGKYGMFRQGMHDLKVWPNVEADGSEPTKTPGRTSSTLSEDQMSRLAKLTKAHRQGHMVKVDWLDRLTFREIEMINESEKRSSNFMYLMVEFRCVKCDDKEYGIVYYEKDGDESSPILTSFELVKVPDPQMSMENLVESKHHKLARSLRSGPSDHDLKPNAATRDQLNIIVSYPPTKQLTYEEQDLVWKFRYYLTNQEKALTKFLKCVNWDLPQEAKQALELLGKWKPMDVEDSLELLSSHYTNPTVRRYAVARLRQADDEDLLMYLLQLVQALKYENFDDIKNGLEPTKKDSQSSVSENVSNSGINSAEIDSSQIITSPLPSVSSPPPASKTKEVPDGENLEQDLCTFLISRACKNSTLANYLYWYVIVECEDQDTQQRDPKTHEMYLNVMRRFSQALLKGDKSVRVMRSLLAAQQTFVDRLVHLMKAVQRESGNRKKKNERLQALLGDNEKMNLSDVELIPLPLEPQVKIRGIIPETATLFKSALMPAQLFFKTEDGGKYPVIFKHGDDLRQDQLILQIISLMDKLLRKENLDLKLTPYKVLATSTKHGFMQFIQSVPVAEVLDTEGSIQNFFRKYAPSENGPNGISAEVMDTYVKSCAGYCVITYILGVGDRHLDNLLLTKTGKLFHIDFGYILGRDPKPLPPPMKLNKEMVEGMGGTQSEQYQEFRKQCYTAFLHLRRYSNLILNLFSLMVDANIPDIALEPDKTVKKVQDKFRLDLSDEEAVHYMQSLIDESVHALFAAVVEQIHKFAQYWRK
UniProt Q15054, sequence (Q15054 whole entry, looked up): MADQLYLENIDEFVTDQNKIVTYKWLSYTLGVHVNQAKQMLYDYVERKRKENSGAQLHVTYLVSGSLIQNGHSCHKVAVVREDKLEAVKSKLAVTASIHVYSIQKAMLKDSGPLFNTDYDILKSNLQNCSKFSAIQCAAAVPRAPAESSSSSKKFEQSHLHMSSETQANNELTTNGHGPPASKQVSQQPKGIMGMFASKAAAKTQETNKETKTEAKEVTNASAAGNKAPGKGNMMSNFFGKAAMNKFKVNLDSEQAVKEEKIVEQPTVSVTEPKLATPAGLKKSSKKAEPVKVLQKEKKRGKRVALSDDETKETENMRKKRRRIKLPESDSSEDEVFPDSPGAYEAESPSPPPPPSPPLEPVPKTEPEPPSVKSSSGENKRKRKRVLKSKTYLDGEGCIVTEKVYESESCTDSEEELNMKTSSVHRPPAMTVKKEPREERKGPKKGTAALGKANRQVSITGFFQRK
UniProt Q9BRX2, sequence (Q9BRX2 whole entry, looked up): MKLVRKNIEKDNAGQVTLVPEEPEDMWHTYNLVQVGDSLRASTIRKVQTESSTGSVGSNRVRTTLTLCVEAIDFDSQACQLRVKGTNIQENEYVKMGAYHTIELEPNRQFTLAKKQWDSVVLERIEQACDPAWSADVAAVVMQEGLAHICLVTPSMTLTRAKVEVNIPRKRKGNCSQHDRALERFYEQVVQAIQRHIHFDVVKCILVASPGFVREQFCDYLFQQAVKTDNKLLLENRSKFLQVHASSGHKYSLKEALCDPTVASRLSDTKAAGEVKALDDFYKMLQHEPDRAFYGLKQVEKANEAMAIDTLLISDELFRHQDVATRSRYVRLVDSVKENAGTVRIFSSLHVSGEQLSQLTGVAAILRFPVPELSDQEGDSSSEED
UniProt P49643, sequence (P49643 whole entry, looked up): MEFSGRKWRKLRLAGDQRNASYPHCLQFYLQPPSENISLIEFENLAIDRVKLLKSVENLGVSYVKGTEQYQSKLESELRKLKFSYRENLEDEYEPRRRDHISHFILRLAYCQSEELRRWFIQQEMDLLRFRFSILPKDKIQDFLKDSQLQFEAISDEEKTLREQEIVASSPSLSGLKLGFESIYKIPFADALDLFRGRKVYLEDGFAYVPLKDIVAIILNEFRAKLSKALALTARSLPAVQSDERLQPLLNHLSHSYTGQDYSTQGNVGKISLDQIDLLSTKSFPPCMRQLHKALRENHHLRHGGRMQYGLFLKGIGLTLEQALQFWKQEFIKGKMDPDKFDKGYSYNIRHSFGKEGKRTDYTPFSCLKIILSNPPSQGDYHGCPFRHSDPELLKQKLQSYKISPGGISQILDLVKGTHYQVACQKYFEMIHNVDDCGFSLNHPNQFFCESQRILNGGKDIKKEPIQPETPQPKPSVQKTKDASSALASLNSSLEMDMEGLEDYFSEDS

log2 fold change, active:
PLA2G15 (UniProt Q8NCC3) 0.279

log2 fold change, inactive:
PDE2A (UniProt O00408) -0.032
PSMC5 (UniProt P62195) -0.021
POMP (UniProt Q9Y244) 0.026
PELO (UniProt Q9BRX2) 0.009
POLR2A (UniProt P24928) -0.062
PHAX (UniProt Q9H814) 0.041
PRPF31 (UniProt Q8WWY3) 0.042
PKM isoform 2 (UniProt P14618) -0.075
PSMD11 (UniProt O00231) -0.001
PURA (UniProt Q00577) -0.141
PPIL4 (UniProt Q8WUA2) 0.033
POLR2K (UniProt P53803) 0.13
PIK3C3 (UniProt Q8NEB9) -0.038
PRIM2 (UniProt P49643) 0.135
PARG (UniProt Q86W56) 0.067
PTP4A1 (UniProt Q93096) 0.063
PPP1R14A (UniProt Q96A00) 0
POLR3K (UniProt Q9Y2Y1) -0.025
PARL (UniProt Q9H300) 0.054
QRSL1 (UniProt Q9H0R6) 0.053
PRPF40A (UniProt O75400) 0.079
PATL1 (UniProt Q86TB9) 0.02
PDCD6IP (UniProt Q8WUM4) 0.113
PRKACA (UniProt P17612) 0.023
PEX13 (UniProt Q92968) 0.023
PPP1R35 (UniProt Q8TAP8) -0.058
PIGT (UniProt Q969N2) 0.04
PDS5B (UniProt Q9NTI5) 0.046
PRKAR1A (UniProt P10644) 0
PGM3 isoform 4 (UniProt O95394) 0.046
PLK1 (UniProt P53350) 0.019
PI4K2A (UniProt Q9BTU6) 0.072
PLSCR1 (UniProt O15162) 0.05
POLD3 (UniProt Q15054) 0.003
PPP1CA (UniProt P62136) 0.034
PRKAB2 (UniProt O43741) -0.1
